Compounds without any hit were thinned out: in the full panel of roughly 79,000, 15% have a hit. Calls of active or inactive are those of the source. No stated cut-off is given here; in the data, active means growth inhibition above about 70%; inactive means the rest.
Assays:
[1] = NCI Yeast Anticancer Drug Screen. Data for the rad52 strain (AID 147);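 further: 0% = growth of vehicle-treated control cultures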; settings: S. cerevisiae rad52 mutant growth inhibition, active compounds read high
Summary of the method: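 Yeast strain carrying a DNA damage repair alteration was exposed to test compounds. Growth inhibition was measured relative to vehicle-treated controls.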

[2] = NCI Yeast Anticancer Drug Screen. Data for the wt1 strain (AID 149);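 further: 0% = growth of vehicle-treated wt1 cultures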; settings: S. cerevisiae wt1 strain (SPY 50644) growth inhibition, active compounds read high
Summary of the method: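 wt1 yeast, compound-treated; % growth inhibition vs vehicle control.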

[3] = NCI Yeast Anticancer Drug Screen. Data for the rad50EPP+ strain (AID 151);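 further: 0% = growth of vehicle-treated control cultures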; settings: S. cerevisiae rad50 mutant strain, active compounds read high
Summary of the method: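 Yeast strain carrying rad50 alteration (rad50EPP+) exposed to compounds; growth inhibition measured relative to vehicle-treated controls.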

[4] = NCI Yeast Anticancer Drug Screen. Data for the rad50 strain (AID 155);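 further: 0% = growth of vehicle-only cultures of the same strain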; settings: S. cerevisiae rad50 strain growth inhibition, active compounds read high
Summary of the method: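 Genetically altered yeast (DNA repair pathway); compound treatment; growth inhibition vs vehicle ctrl.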

[5] = NCI Yeast Anticancer Drug Screen. Data for the mec2-1 strain (AID 157); settings: S. cerevisiae mec2-1 strain, active compounds read high
Summary of the method: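 mec2-1 yeast strain, carrying an alteration in DNA damage repair or cell cycle control, was exposed to compounds; growth inhibition was measured relative to vehicle-treated controls.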

[6] = NCI Yeast Anticancer Drug Screen. Data for the rad14 strain (AID 159);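 further: 0% = growth of vehicle-treated control cultures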; settings: S. cerevisiae rad14 strain growth inhibition, active compounds read high
Summary of the method: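 Test compounds were applied to a repair-deficient yeast strain. Its growth was then compared with that of cultures given vehicle alone, and inhibition was expressed relative to those controls.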

[7] = NCI Yeast Anticancer Drug Screen. Data for the sgs1 mgt1 strain (AID 161);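 further: 0% = growth of cultures given vehicle only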; settings: S. cerevisiae sgs1 mgt1 strain, active compounds read high
Summary of the method: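 Compounds are added to genetically altered yeast, and growth is compared with cultures given vehicle alone to give percent inhibition.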

[8] = NCI Yeast Anticancer Drug Screen. Data for the CLN2oe strain (AID 163);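 further: 0% = growth of vehicle-only control cultures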; settings: S. cerevisiae CLN2oe strain, active compounds read high
Summary of the method: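 Yeast cells carrying a defined cell-cycle control alteration were exposed to test compounds. Growth inhibition was scored against vehicle-treated control cultures.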

[9] = NCI Yeast Anticancer Drug Screen. Data for the cln2 rad14 strain (AID 165);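 further: 0% = growth equal to vehicle treated cultures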; settings: S. cerevisiae cln2 rad14 strain, active compounds read high
Summary of the method: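 Yeast carrying cln2 and rad14 alterations (cell cycle control and DNA damage repair) were exposed to compounds. Growth inhibition was measured against vehicle-treated controls.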

[10] = NCI Yeast Anticancer Drug Screen. Data for the bub3 strain (AID 167); settings: S. cerevisiae bub3 mutant strain, active compounds read high
Summary of the method: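 Yeast carrying a defined mutation is treated with each compound, and growth is compared with that of vehicle-exposed cells to give inhibition.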

[11] = NCI Yeast Anticancer Drug Screen. Data for the wt2 strain (AID 169);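 further: 0% = growth of vehicle-treated yeast cultures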; settings: S. cerevisiae wt2 strain growth inhibition, active compounds read high
Summary of the method: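 Yeast cells were exposed to test compounds, and growth inhibition was measured relative to vehicle-treated controls.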

[12] = NCI Yeast Anticancer Drug Screen. Data for the mlh1 strain (AID 171);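 further: 0% = growth of vehicle-treated control cultures of the same strain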; settings: S. cerevisiae mlh1 strain growth inhibition, active compounds read high
Summary of the method: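 Yeast carrying a defined genetic alteration in DNA damage repair or cell cycle control were exposed to test compounds. Growth inhibition was measured relative to vehicle-treated controls.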

[13] = NCI Yeast Anticancer Drug Screen. Data for the sgs1 strain (AID 173);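 further: 0% = growth of vehicle-only control cultures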; settings: S. cerevisiae sgs1 mutant, active compounds read high
Summary of the method: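 Yeast mutant strains carrying defined defects in DNA damage repair or cell cycle control were exposed to test compounds. Growth inhibition was scored against vehicle-treated controls.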

[14] = NCI Yeast Anticancer Drug Screen. Data for the mlh1 rad18 strain (AID 175); settings: S. cerevisiae mlh1 rad18 strain growth inhibition, active compounds read high
Summary of the method: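 Growth inhibition of the yeast strain was measured after compound exposure and expressed relative to vehicle-treated controls. The strain carries defined defects in DNA damage repair.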

[15] = NCI Yeast Anticancer Drug Screen. Data for the rad18 strain (AID 177); settings: S. cerevisiae rad18 mutant growth inhibition, active compounds read high
Summary of the method: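 Yeast carrying a defined DNA damage repair alteration were exposed to compounds. Growth inhibition was expressed relative to vehicle-treated controls.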

[16] = at 5.0 µM (retest, dose inferred, filed as 0.5)
[17] = at 50.0 µM (retest, dose inferred, filed as 5.0)

Measured: growth inhibition

CC[C@]1(O)CC(OC2CC(N(C)C)C(O)C(C)O2)c2c(cc3c(c2O)C(=O)c2c(O)cccc2C3=O)[C@@H]1C(=O)OC (stereo partly drawn)
active: [1]; at 3.7 µM 77% | [1]; at 11.0 µM 86% | [1]; at 33.0 µM 94% | [1]; at 100.0 µM 96% | [2]; at 33.0 µM 91% | [2]; at 100.0 µM 96% | [3]; at 33.0 µM 70% | [3]; at 100.0 µM 89% | [4]; at 3.7 µM 75% | [4]; at 11.0 µM 87% | [4]; at 33.0 µM 96% | [4]; [17] 95% | [4]; at 50.0 µM 91.6% | [4]; at 100.0 µM 97% | [5]; at 33.0 µM 79% | [5]; [17] 95% | [5]; at 50.0 µM 93% | [5]; at 100.0 µM 95% | [6]; at 33.0 µM 81% | [6]; at 100.0 µM 96% | [7]; [17] 96% | [7]; at 50.0 µM 93% | [8]; at 33.0 µM 89% | [8]; at 100.0 µM 95% | [9]; [17] 92% | [9]; at 50.0 µM 90.4% | [10]; at 33.0 µM 93% | [10]; [17] 97% | [10]; at 50.0 µM 92% | [10]; at 100.0 µM 98% | [11]; at 33.0 µM 95% | [11]; at 100.0 µM 97% | [12]; at 33.0 µM 90% | [12]; at 100.0 µM 96% | [13]; at 33.0 µM 92% | [13]; at 100.0 µM 96% | [14]; [17] 95% | [14]; at 50.0 µM 91% | [15]; at 33.0 µM 95% | [15]; at 100.0 µM 97%
inactive: [1]; at 1.2 µM 31% | [2]; at 1.2 µM -2% | [2]; at 3.7 µM -4% | [2]; at 11.0 µM -1% | [3]; at 1.2 µM 6% | [3]; at 3.7 µM 12% | [3]; at 11.0 µM 40% | [4]; at 1.2 µM 33% | [4]; [16] 50% | [5]; at 1.2 µM -16% | [5]; at 3.7 µM -14% | [5]; [16] 4% | [5]; at 11.0 µM 7% | [6]; at 1.2 µM -12% | [6]; at 3.7 µM -18% | [6]; at 11.0 µM 0% | [7]; [16] 36% | [8]; at 1.2 µM -37% | [8]; at 3.7 µM -6% | [8]; at 11.0 µM 12% | [9]; [16] 15% | [10]; at 1.2 µM 33% | [10]; at 3.7 µM 32% | [10]; [16] 21% | [10]; at 11.0 µM 36% | [11]; at 1.2 µM -6% | [11]; at 3.7 µM -6% | [11]; at 11.0 µM 41% | [12]; at 1.2 µM -4% | [12]; at 3.7 µM 6% | [12]; at 11.0 µM 9% | [13]; at 1.2 µM -8% | [13]; at 3.7 µM -2% | [13]; at 11.0 µM 14% | [14]; [16] 22% | [15]; at 1.2 µM 6% | [15]; at 3.7 µM -9% | [15]; at 11.0 µM 2%

From PubChem BioAssay (NCI)
